Data taken from PubChem BioAssay AID1159580 (chemical genetic matrix, 2015).
“And” between values parts separate entries of the source, which are not always exact repeats. Identical values can stand only once. Hit rate of the full screen: of about 5,500 compounds, about 2,000 (36%) were called active. Another 18% or so got no clear call; they are omitted. Rule as the data show it: active = normalized growth mostly below about 0.91 (no sharp cut-off); inconclusive = no clear call, values can overlap the other calls; inactive = mostly above about 0.92. The list shows a part of the results.

Assay: chemical genetic growth profiling, strain panel (AID 1159580);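 also: tested at 20 µM; growth read once vehicle control cultures reached saturation at 30 °C; 1 = growth at the plate median or of vehicle wells; lower values mean less growth of the strain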
Settings: S. cerevisiae deletion strains, growth OD

Measured: normalized growth

NCC(CC(=O)O)c1ccc(Cl)cc1 (configuration not stated)
inactive: locus YAL013W, strain DEP1, stronger effect = lower value 1.02 | locus YAL021C, strain ccr4, stronger effect = lower value 0.99 | locus YAL026C, strain drs2, stronger effect = lower value 0.997 | locus YAL030W, strain snc1, stronger effect = lower value 1 | locus YAL040C, strain CLN3, stronger effect = lower value 1.03 | locus YBL061C, strain skt5, stronger effect = lower value 1 | locus YBR009C, strain hhf1, stronger effect = lower value 0.968 | locus YBR021W, strain FUR4, stronger effect = lower value 1.04 | locus YBR023C, strain chs3, stronger effect = lower value 0.997 | locus YBR171W, strain sec66, stronger effect = lower value 1.01 | locus YBR229C, strain ROT2, stronger effect = lower value 1.01 | locus YBR231C, strain swc5, stronger effect = lower value 1.01 | locus YBR279W, strain paf1, stronger effect = lower value 0.994 | locus YCL011C, strain gbp2, stronger effect = lower value 0.992 | locus YCL016C, strain dcc1, stronger effect = lower value 0.976 | locus YCL029C, strain bik1, stronger effect = lower value 0.993 | locus YCL061C, strain MRC1 (second series), stronger effect = lower value 0.981 | locus YCL069W, strain vba3, stronger effect = lower value 0.994 | locus YCR088W, strain abp1, stronger effect = lower value 1 | locus YDL005C, strain med2, stronger effect = lower value 1 | locus YDL035C, strain GPR1, stronger effect = lower value 1.05 | locus YDL040C, strain nat1, stronger effect = lower value 0.995 | locus YDL074C, strain BRE1, stronger effect = lower value 1.03 | locus YDL101C, strain DUN1, stronger effect = lower value 1.01 | locus YDL185W, strain tfp1, stronger effect = lower value 0.993 | locus YDL192W, strain arf1, stronger effect = lower value 0.991 | locus YDR001C, strain nth1, stronger effect = lower value 0.995 | locus YDR069C, strain doa4, stronger effect = lower value 1.02 | locus YDR101C, strain arx1, stronger effect = lower value 0.979 | locus YDR137W, strain rgp1, stronger effect = lower value 0.98 | locus YDR150W, strain NUM1, stronger effect = lower value 1.01 | locus YDR159W, strain sac3, stronger effect = lower value 0.945 | locus YDR162C, strain NBP2, stronger effect = lower value 1.04 | locus YDR195W, strain ref2 0.995 | locus YDR297W, strain sur2, stronger effect = lower value 1.01 | locus YDR318W, strain mcm21, stronger effect = lower value 0.993 | locus YDR334W, strain swr1, stronger effect = lower value 1 | locus YDR335W, strain msn5, stronger effect = lower value 1 | locus YDR388W, stronger effect = lower value 0.99 | locus YDR392W, strain spt3, stronger effect = lower value 0.928 | locus YDR502C, strain sam2, stronger effect = lower value 0.991 | locus YEL003W, strain gim4, stronger effect = lower value 0.996 | locus YEL037C, strain rad23, stronger effect = lower value 0.998 | locus YEL061C, strain CIN8 (second series), stronger effect = lower value 1.01 | locus YEL061C, strain CIN8, stronger effect = lower value 1.01 | locus YER002W, strain NOP16, stronger effect = lower value 0.992 | locus YER015W, strain faa2, stronger effect = lower value 1 | locus YER016W, strain bim1, stronger effect = lower value 0.975 | locus YER110C, stronger effect = lower value 0.978 | locus YER111C, strain swi4, stronger effect = lower value 0.989 | locus YER155C, strain BEM2 (second series), stronger effect = lower value 1.02 | locus YER155C, strain BEM2, stronger effect = lower value 1.02 | locus YER167W, strain BCK2, stronger effect = lower value 1.02 | locus YFR010W, strain ubp6, stronger effect = lower value 1.01 | locus YGL078C, strain dbp3, stronger effect = lower value 0.984 | locus YGL086W, strain mad1, stronger effect = lower value 0.988 | locus YGL167C, strain pmr1, stronger effect = lower value 0.99 | locus YGL173C, strain kem1, stronger effect = lower value 1 | locus YGL227W, strain vid30, stronger effect = lower value 1 | locus YGL240W, strain doc1, stronger effect = lower value 1.03 | locus YGL248W, strain PDE1, stronger effect = lower value 1.02 | locus YGL253W, strain hxk2, stronger effect = lower value 0.966 | locus YGR078C, strain PAC10, stronger effect = lower value 1.01 | locus YGR135W, strain pre9, stronger effect = lower value 0.987 | locus YGR229C, strain SMI1, stronger effect = lower value 0.955 | locus YGR252W, strain gcn5, stronger effect = lower value 0.966 | locus YHR013C, strain ard1, stronger effect = lower value 0.982 | locus YHR027C, strain rpn1, stronger effect = lower value 0.98 | locus YHR030C, strain SLT2, stronger effect = lower value 1.01 and 1.05 | locus YHR079C, strain IRE1 (second series), stronger effect = lower value 0.984 | locus YHR079C, strain IRE1, stronger effect = lower value 1.06 | locus YHR094C, strain hxt1, stronger effect = lower value 0.985 | locus YHR129C, strain ARP1, stronger effect = lower value 1.01 | locus YHR142W, strain chs7, stronger effect = lower value 0.958 | locus YHR200W, strain rpn10, stronger effect = lower value 0.987 | locus YIL066C, strain RNR3, stronger effect = lower value 1.04 | locus YIL073C, strain SPO22, stronger effect = lower value 0.986 | locus YIL125W, strain kgd1, stronger effect = lower value 0.977 | locus YIR030C, strain dcg1, stronger effect = lower value 1 | locus YJL092W, strain hpr5, stronger effect = lower value 1.01 | locus YJL095W, strain BCK1 (second series), stronger effect = lower value 1 | locus YJL095W, strain BCK1, stronger effect = lower value 1.01 and 1.06 | locus YJL115W, strain asf1, stronger effect = lower value 1.02 | locus YJL129C, strain trk1, stronger effect = lower value 1 | locus YJL134W, strain LCB3, stronger effect = lower value 1.01 | locus YJL154C, strain vps35, stronger effect = lower value 0.991 | locus YJL164C, strain tpk1, stronger effect = lower value 0.975 | locus YJL166W, strain qcr8, stronger effect = lower value 1.01 | locus YJL168C, strain set2, stronger effect = lower value 0.994 | locus YJL187C, strain SWE1 (second series), stronger effect = lower value 1.01 | locus YJR043C, strain POL32, stronger effect = lower value 1.03 | locus YJR066W, strain TOR1, stronger effect = lower value 0.996
